TDP43 rescue – qHTS of TDP-43 Inhibitors. TDP-43 expressing yeast growth rescue, BacTiter-Glo, 24 h. Potency, µM (titrated, usually from 46.1 µM), inactives show at the top dose growth rescue (activation), hits mostly activators. 410,000 tested, 1.8% active. AID 652104, 2013; also: % of control where 0% means no effect; nearly all actives have a fitted effect of over 50% in size
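Growth rescue of TDP-43-toxic yeast measured as ATP luminescence (BacTiter-Glo). Cells grown to mid-log in raffinose, induced in galactose at OD600=0.02, exposed to compound 24 hr at 30 deg C.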
Abeta yeast res – qHTS for compounds that reverse cellular toxicity of Amyloid beta (A-beta) peptide in yeast: Primary Screen; yeast expressing A-beta42, growth rescue, OD600, 48 h; response scale: 0% DMSO, 100% iron-clioquinol control; Potency, µM (doses to about 46.1 µM), hits mostly activators; 410,000 tested, 0.063% active; also: nearly all actives have a fitted effect of over 55% in size
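Yeast growth medium received pinned compounds, then yeast cells expressing toxic A-beta were added; plates incubated at 30 C for 48 hr. Growth read as absorbance at 600 nm, normalized to DMSO and equimolar FeCl3 plus clioquinol controls.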
aSyn rescue – qHTS of alpha-syn Inhibitors; Yeast expressing alpha-synuclein, growth rescue, BacTiter-Glo, 24 h; Potency, µM (doses to about 46.1 µM), without a hit: at the top dose growth rescue (activation), hits mostly activators; 370,000 tested, 0.14% active; AID 652106, 2013; also: % of control where 0% means no effect; nearly all actives have a fitted effect of over 65% in size
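Galactose-induced alpha-syn yeast (OD600=0.02, raffinose-pregrown) + pinned cpd, 24 hr, 30 deg C; growth by BacTiter-Glo luminescence. Growth restoration scores as activation.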
Mito fusion act – qHTS Assay for Small Molecule Inhibitors of Mitochondrial Division or Activators of Mitochondrial Fusion | Potency, µM (highest dose often 46.1 µM), without a hit: top-dose growth rescue (activation), actives largely listed as activators | AID 485298, 2010 | S. cerevisiae fusion-defective mutant growth rescue, CellTiterGlo 48 h | 320,000 tested, 0.23% active; also: % of control where 0% means no effect; nearly all actives have a fitted effect of over 45% in size
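Luminescent cell viability in 1536-well qHTS format served as the measure of rescued growth in ts fusion-mutant S. cerevisiae cultured on non-fermentable YPEG for 48 hours at 37C.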
FUS yeast rescue – qHTS for Suppressors of FUS Proteinopathy: Primary screen using FUS-linked yeast assay | S. cerevisiae FUS-expressing, growth rescue, OD600, 24 h | 390,000 tested, 0.24% active | Potency, µM (doses to about 76.6 µM), usual class: activators;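 also: plate controls were DMSO vehicle for no effect and reference control for full effect; nearly all actives have a fitted effect of over 55% in size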
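Steps: raffinose overnight preculture; dilution to OD 0.005 in 2% galactose minimal medium; compound addition (concentration series); 24hr at 30C, 99% humidity; absorbance read at 600 nm.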
* marks the source's active call; other numbers are inactive results; i = inactive; ? = inconclusive; · = no result given; [ ] = remark or other dose. Only some compounds are listed: those with a hit (about 2.2% of all), similar ones and a draw of the others. Calls follow the shape of the dose curve; as a rule, active = well fitted curve in the direction sought with a large enough effect; inconclusive = small, poorly fitted or top-dose-only effect, or another doubt; inactive = no such curve, though single readings can be large; an effect the other way counts as inactive or inconclusive. Potency is read from the fitted curve at half-maximal effect.

SMILES	TDP43 rescue	Abeta yeast res	aSyn rescue	Mito fusion act	FUS yeast rescue
Cc1cc2c(cc1C)C(c1cccc([N+](=O)[O-])c1)CC(=O)N2 (stereo not given)	7%	i	19%	24%	i
CC(C)(C)c1ccc(C(=O)C[n+]2cc(Br)cc(Br)c2)cc1	·	·	-3%	·	·
CCCC(c1nnnn1C(C)(C)C)N1CCN(c2ccccc2)CC1 (stereo not given)	-26%	i	1%	10µM*	i
CC(=O)Nc1ccc(N2C(=O)CSC2c2c(F)cccc2Cl)cc1 (stereo not given)	6%	?	·	-1%	i
CC(C)(C)c1ccc(S(=O)(=O)N2CCC(C(=O)N3CCN(C4CCCCC4)CC3)CC2)cc1	·	·	·	·	i
c1ccc(CN2CCN(Cc3c[nH]c4ccccc34)CC2)cc1	-9%	i	2%	-14%	i
Cn1nnnc1Sc1ncnc2scc(-c3ccc(F)cc3)c12	?	i	?	0.79µM*	?
COc1ccc(CNc2ccc3cc(S(=O)(=O)N4CCCCC4)ccc3n2)cc1	19%	?	·	·	i
O=[N+]([O-])c1cccc(-c2cc(-c3cc(Br)ccc3O)[nH]n2)c1	13µM*	i	-7%	-49%	i
O=C(CSc1nc2ccccc2n1Cc1ccc(F)c(Cl)c1)N1CCN(c2ccc(F)cc2)CC1	30%	i	·	·	i
N#Cc1c(NC(=O)C2CC2)sc2c1CCCCC2	0%	i	-6%	16µM*	i
Cc1ccccc1NC(=O)COc1ccccc1C	0%	i	-8%	3%	i
CC(C)(C)C(=O)NC(=S)Nc1ccc(C(F)(F)F)cc1	20%	13µM*	0%	-1%	i
CC/C(O)=C1\C(=O)CC(C)(C)CC1=Nc1ccccc1C	22%	i	5%	11µM*	i
O=C(Oc1ccc(C(=S)N2CCOCC2)cc1)c1cccc(Cl)c1	13µM*	i	24%	-3%	i
Cc1cc(F)ccc1S(=O)(=O)Nc1ccccc1C(=O)N1CCCC1	15%	i	4.5µM*	2%	i
O=C(Oc1cccc(NC(=O)c2ccccc2Cl)c1)c1ccc([N+](=O)[O-])cc1	13µM*	i	15%	2%	i
CCOC(=O)[C@]12CCCC3=C1N(CCC3)C(=O)[C@@H](CC(=O)NCCCN1CCCC1=O)C2	·	·	·	·	i
COc1cccc(-c2cc(C(F)(F)F)nc(-n3cc(Cl)cn3)n2)c1	16%	i	5%	2%	i
COc1ccc(CN(C)C(=O)CNC(=O)c2ccc3ccccc3c2)c(OC)c1	22%	i	0%	10%	i
Cc1ccc(-c2cc3nc(-c4ccccc4)cc(N4CCC5(CC4)OCCO5)n3n2)cc1	?	i	-12%	?	i
COc1cc2cc(CNc3ccccc3)c(=O)n(CC(=O)Nc3cc(C)cc(C)c3)c2cc1OC	-3%	i	9%	·	25µM*
Cc1ccc(O)c(Sc2cc(C)ccc2O)c1	22µM*	?	?	28%	i
Cc1c(C(=O)N(Cc2ccc(N(C)C)cc2)CC2CCCO2)oc2ccc(Cl)cc12 (stereo not given)	-14%	i	·	·	i
Cc1ccccc1NC(=O)c1c(C)nn(-c2ccccc2)c1Cl	?	i	0%	0%	i
SMILES	TDP43 rescue	Abeta yeast res	aSyn rescue	Mito fusion act	FUS yeast rescue
O=C(COc1ccccc1C(=O)Nc1ccccc1)Nc1ccccc1Cl	·	·	1%	·	·
CN1C(=O)/C(=C2\SC(N3CCCCCC3)=NC2=O)c2ccccc21	16µM*	i	7%	14%	i
COc1cc(C(=O)NC(=S)Nc2ccccc2N2CCOCC2)cc(OC)c1OC	-24%	i	-13%	2%	i
Nc1nc2ccc(Oc3ccccc3)cc2s1	11µM*	i	-12%	20%	·
O=c1[nH]c(=S)[nH]c2c1C(c1ccccc1)OC(C1CCCCC1)C2 (stereo not given)	0%	i	0%	·	i
O=C1CC(N2CCCN(Cc3ccccc3)CC2)=NC(=O)N1c1ccc(Br)cc1	·	·	·	·	i
CCc1nonc1NC(=O)COc1cc(C)c(Cl)c(C)c1	-1%	i	-7%	11µM*	i
CC(=O)c1ccc(N2CCN(C(=O)/C=C/c3ccc4ccccc4n3)CC2)cc1	?	i	10µM*	3%	i
COc1ccc(OC)c(NC(=O)CCc2c(C)nc3c(-c4ccccc4)c(C)nn3c2C)c1	20µM*	i	·	·	?
COCCN1Cc2cccc(C(=O)Nc3ccc(Cl)cc3Cl)c2C1=O	16µM*	i	·	·	i
CCCc1nnc(NC(=O)c2nc(S(=O)(=O)Cc3ccc(C)cc3)ncc2Cl)s1	11µM*	i	17%	-16%	i
CC(=O)N1CCOc2cc(S(=O)(=O)NCc3ccc(C)cc3)c(C)cc21	16%	i	·	·	i
O=C(Nc1ccccc1N1CCCC1)c1ccc2c(c1)OCO2	?	i	0%	11%	i
Cc1ccc(SCc2nc(-c3ccccc3)no2)cc1	8%	i	-13%	-3%	i
Cc1ccc(Nc2nc(-c3ccccc3)nc3ccccc23)cc1	13µM*	i	-31%	·	i
Nc1nnc(SCC(=O)OCC(=O)c2ccccc2)s1	-8%[0.397 µM]	i	-8%	32µM*	i
Cc1ncsc1CCOC(=O)c1cccnc1	3%	i	2%	1%	i
O=C(N/N=C/c1c[nH]c2ccccc12)C1COc2ccccc2O1 (stereo not given)	13%	i	1%	-2%	i
CC(C)Cc1ccc(C(C)C(=O)Nc2ccc(O)cc2)cc1 (stereo not given)	11µM*	i	-15%	-1%	i
COc1ccc(C(=O)C2(C(=O)Nc3cc(C)cc(C)c3)CC(c3ccccn3)=NO2)cc1 (stereo not given)	·	·	·	·	i
O=C1/C(=C/C=C/c2ccco2)SC(=S)N1c1ccc(O)cc1	11µM*	i	21%	-1%	i
CC(C)c1ccc(S(=O)(=O)Nc2ccc(SC(F)F)cc2)cc1	-92%	i	-33%	-25%	·
Cc1c(C(=O)N2CCCCCC2)c(S(=O)(=O)Nc2cccc(C#N)c2)c(C)n1C	8%	i	·	·	i
CCc1ccc(NCc2cc3cc4c(cc3n(CC(=O)Nc3ccccc3OC)c2=O)OCCO4)cc1	0%	i	0%	·	i
CCc1ccc(NC(=O)c2nc(S(=O)(=O)Cc3ccccc3)ncc2Cl)cc1	·	·	·	-55%	·
COc1cccc(C2c3[nH]c4ccccc4c3C[C@H]3C(=O)N(c4ccccc4C(=O)N4CCC(C(=O)O)CC4)C(=O)N23)c1 (stereo not given in full)	16%	i	3%	-3%	28µM*
COC(=O)c1ccc(OCC(=O)c2ccccc2OC)cc1	11µM*	i	0%	5%	i
CCn1cc(S(=O)(=O)c2cccc(C)c2)c(=O)c2cc(F)c(N3CCN(c4ccccc4)CC3)cc21	26%	i	·	·	i

Bioassay records from PubChem BioAssay.
